Results with a measured potency or affinity are listed apart. Active and inactive are the calls of the source. How the calls were made is not given here.
assay: HEK293 cell cytotoxicity, dose response, cytotoxicity control, dry powder samples (AID 720567); conditions: plate reader; series mostly up to 15 µM

Structure (SMILES)	outcome
Nc1nc(=S)c2ncn([C@@H]3O[C@H](CO)[C@@H](O)[C@H]3O)c2[nH]1	inactive
O=C1CCNc2cc3ccccc3cc21	inactive
CCOc1ccc(S(=O)(=O)NCc2ccccn2)cc1NC(=O)c1ccccc1F	inactive
COc1cc(Nc2c3c(nc4ccccc24)CCCC3)cc(OC)c1OC	inactive
CC(=O)N1CCC(=O)c2cc3ccccc3cc21	inactive
CCCNS(=O)(=O)c1cccc(C(=O)OCc2cc(=O)oc3cc(OC)ccc23)c1	inactive
CCN(CC)CCCNc1nc2cc(OC)c(OC)cc2c2nc(-c3ccccc3)nn12	inactive
COc1ccccc1OCC(=O)NNC(=O)c1ccoc1C	inactive
Cc1ccc(C(=O)c2cc([N+](=O)[O-])ccc2N2CCOCC2)cc1C	inactive
COc1ccc2c(COC(=O)c3cccc(S(=O)(=O)NCC(C)C)c3)cc(=O)oc2c1	inactive
Cc1ccc(Oc2ccc(S(=O)(=O)N3CCOCC3)cc2C(N)=O)c(-n2nc3ccccc3n2)c1	inactive
CCOC(=O)c1ccc(Oc2cc(C)nc(SC)n2)cc1	inactive
Brc1ccc(CSc2nnc(-c3ccccc3)o2)cc1	inactive
COc1ccc(-c2nnc(SCc3ccccc3)o2)cc1	inactive
CCN(CC)CCOc1ccc2c(c1)C(=NNC(=O)c1ccccn1)c1cc(OCCN(CC)CC)ccc1-2	inactive
CCCCOc1ccccc1C1CC(=O)NC2=C1C(=O)CCC2 (stereo not drawn)	inactive
Cc1cnc(NC(=O)c2cc(S(=O)(=O)N(C)C)ccc2N2CCCC2)s1	inactive
CCN(CC)CCC(=O)Nc1cccc2c1C(=O)c1ccccc1C2=O	inactive
COc1cc(-c2nnc(SCC3(c4ccc(Br)cc4)OCCO3)o2)cc(OC)c1OC	inactive
COc1ccccc1-c1nnc(SCc2ccccc2)o1	inactive
Cc1[nH][nH]c(=O)c1C(c1ccc(-c2ccc(Cl)c(Cl)c2)o1)c1c(C)[nH][nH]c1=O	inactive
COc1ccccc1CSc1nnc(-c2ccccc2)o1	inactive
Cc1cc(C)nc(/N=C(\N)Nc2ccc(OCc3ccccc3)cc2)n1	inactive
Cc1ccc(/C=N/NC(=O)C2COc3ccccc3O2)s1 (stereo not drawn)	inactive
O=C1CCN(Cc2ccccc2)c2cc3ccccc3cc21	inactive
CC(=O)c1cccc(NC(=O)CSc2ncc(C(=O)Nc3ccccc3)c(=O)n2C)c1	inactive
O=C(Cc1ccccc1)c1nnc(-c2ccccc2)o1	inactive
Cc1cc(=O)[nH]c(N/N=C/c2cc(C)n(CC(F)(F)F)c2C)n1	inactive

From PubChem BioAssay AID720567 (Broad Institute, 2013)
